USP17 block: human USP17-like deubiquitinase inhibition | inhibition, % at 50 µM | purified USP17, Ub-rhodamine cleavage fluorescence, 3 h | 47,000 tested, 6.5% active | A8MUK1
USP10 inh: human USP10 deubiquitinase inhibition; purified USP10, Ub-rhodamine fluorescence, 60 min; inhibition, % at 20 µM; 47,000 tested, 1.1% active
Target sequence (Q14694 whole entry, looked up): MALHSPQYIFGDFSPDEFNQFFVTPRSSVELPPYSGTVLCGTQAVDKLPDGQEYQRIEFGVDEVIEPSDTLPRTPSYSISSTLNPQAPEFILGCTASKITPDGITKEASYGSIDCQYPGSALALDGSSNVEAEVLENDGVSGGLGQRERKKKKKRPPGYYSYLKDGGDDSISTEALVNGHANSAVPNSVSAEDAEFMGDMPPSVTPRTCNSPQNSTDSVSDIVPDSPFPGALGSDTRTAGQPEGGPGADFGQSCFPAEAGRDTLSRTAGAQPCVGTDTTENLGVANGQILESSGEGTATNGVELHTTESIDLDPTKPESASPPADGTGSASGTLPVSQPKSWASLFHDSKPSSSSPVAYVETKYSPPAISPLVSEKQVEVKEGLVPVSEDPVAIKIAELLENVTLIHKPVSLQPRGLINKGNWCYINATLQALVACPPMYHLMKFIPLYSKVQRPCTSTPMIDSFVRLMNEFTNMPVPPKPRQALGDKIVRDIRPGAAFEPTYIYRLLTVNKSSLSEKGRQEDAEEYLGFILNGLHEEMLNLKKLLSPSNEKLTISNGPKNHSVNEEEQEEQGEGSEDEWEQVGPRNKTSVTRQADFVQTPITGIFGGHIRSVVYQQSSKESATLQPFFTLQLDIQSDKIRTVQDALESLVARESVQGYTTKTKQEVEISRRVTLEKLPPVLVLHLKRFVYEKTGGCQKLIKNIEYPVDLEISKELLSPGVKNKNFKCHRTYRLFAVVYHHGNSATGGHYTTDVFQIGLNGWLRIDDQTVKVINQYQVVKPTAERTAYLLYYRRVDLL
USP30 block: inhibitors of human USP30 deubiquitinase; 47,000 tested, 5.3% active; inhibition, % at 25 µM; purified USP30, Ub-rhodamine cleavage fluorescence; AID 1645860; Q70CQ3
USP8 inh: human USP8 deubiquitinase inhibition | purified USP8, Ub-rhodamine cleavage fluorescence, 30 min | inhibition, % at 20 µM | 47,000 tested, 4.2% active
USP28 inh: blocks human USP28 ubiquitin-rhodamine cleavage. 47,000 tested, 3% active. Q96RU2. inhibition, % at 25 µM. purified USP28, Ub-rhodamine cleavage fluorescence, 30 min
OTUD3 inh: human OTUD3 deubiquitinase inhibition; Q5T2D3; purified OTUD3, Ub-rhodamine fluorescence, 2 h; inhibition, % at 25 µM; 47,000 tested, 0.7% active; AID 1645858
Active calls of the source: *; nt = no result given. Hits are enriched below; roughly 13% of the tested compounds scored in any of these assays. Rule as the data show it: active = inhibition above about 30%; inactive = the rest.

SMILES | USP17 block | USP10 inh | USP30 block | USP8 inh | USP28 inh | OTUD3 inh
O=C(NC1CC1)c1cn(-c2ccc(Cl)cc2)nn1 | nt | 6 | -14 | 7 | -16 | -14
Cc1ccc(-c2nnc(-c3nnn(-c4ccc(C)cc4)c3C)o2)cc1 | 25 | 4 | 35* | 23 | 15 | 9
CCn1c(NC(=O)c2cccc(Br)c2)c(-c2ccc(Cl)cc2)c(=O)c2ccccc21 | 25 | 15 | nt | 5 | nt | 1
CC(C)C[C@@H]1NC(=O)[C@H](CCCN)NC(=O)[C@H](C(C)C)NC(=O)[C@H](Cc2ccc(O)cc2)NC(=O)[C@H](CCC(N)=O)NC(=O)[C@H](CC(N)=O)NC(=O)[C@@H](Cc2ccccc2)NC(=O)[C@H](Cc2ccccc2)NC(=O)[C@@H]2CCCN2C(=O)[C@@H](Cc2ccccc2)NC1=O | 2 | -9 | -127 | -314 | 39* | 0
O=C(NCCc1ccc(Cl)cc1)c1ccc2c(=O)n3c(nc2c1)CCCC3 | 11 | -1 | 19 | -10 | 0 | -2
COc1ccc2c(c1)c(C(=O)CSc1nc(C)nc3c1oc1ccccc13)c(C)n2C | 23 | 5 | 28 | 13 | 1 | 10
O=C1NC2(CCN(Cc3cccc(F)c3)CC2)N=C1c1ccccc1 | -7 | 0 | nt | -2 | nt | -3
COc1ccc2cc3c(nc2c1)OC(=O)N(Cc1ccccc1F)C3 | 2 | 3 | 12 | 37* | -2 | 1
COc1cnc(CSc2ccccc2)cc1OCC(=O)Nc1ccccc1F | 36* | 7 | 25 | 5 | -3 | -2
Cc1ccc(-c2nc3c(c(SCC(=O)NCc4ccco4)n2)COC(C)(C)C3)cc1 | 41* | 1 | 20 | 23 | 18 | 18
CCOc1cc(N2CCOCC2)c(OCC)cc1NC(=O)COC(=O)c1ccc2ncsc2c1 | 4 | -1 | 2 | 3 | -3 | 0
CN(C)c1ncc(-c2ccccc2)c(C2CCCN2CC(N)=O)n1 (centres undefined) | -5 | -2 | 5 | 10 | 3 | 5
Cc1c(O)nc2sccn2c1=O | -5 | -6 | -26 | 2 | -12 | -2
O=C(c1cc2c(s1)CN(C1CC1)C2)N1CCN(c2ccccn2)CC1 | 40* | 3 | 5 | 10 | 2 | -3
O=C(NC(Cc1ccccc1)c1nc2ccccc2[nH]1)c1ccc(-n2cnnn2)cc1 (centres undefined) | 11 | 1 | 19 | 43* | 2 | 7
COc1ccccc1CN(CCCn1ccnc1)CC1CCOC1 (centres undefined) | 14 | 4 | 18 | 36* | 8 | 10
Fc1ccc(-c2nsc3c(N4CCCC4)ncnc23)cc1 | 32* | -1 | 19 | 0 | 2 | 16
COc1ccc(C)cc1CN1C[C@@H](c2ccccc2)[C@H](c2ccn[nH]2)C1 | -3 | 3 | -3 | 21 | 3 | 2
O=C(Cn1c(SCCOc2ccccc2)nc2ccccc21)N1CCCCC1 | 7 | 3 | 17 | 14 | 12 | 12
Cc1cc(C)nc(N2CCC(N(CC3CC3)C(=O)c3ccc(S(C)(=O)=O)cc3)CC2)n1 | -47 | -7 | -117 | -18 | -35 | -33
COc1ccc(CNC(=O)c2ccc(-c3nnc(-c4ccccc4)o3)cc2)cc1OC | 25 | -2 | 42* | 14 | 10 | 13
O=C(Nc1cc(Cl)ccc1-n1cncn1)c1ccc(-n2cccn2)cc1 | 22 | -10 | -71 | 5 | 7 | 7
CC(=O)CSc1nc(C)nc2c1oc1ccccc12 | 29 | -2 | 1 | -3 | 5 | -7
CC(C)c1cc(Nc2cccc(F)c2)n2nc(-c3cccnc3)nc2n1 | 34* | 0 | 53* | 16 | 6 | 12
COc1ccc(CNc2c(S(=O)(=O)c3ccccc3)cnc3ccccc23)cc1 | 11 | 8 | 35* | 9 | 6 | 18
SMILES | USP17 block | USP10 inh | USP30 block | USP8 inh | USP28 inh | OTUD3 inh
O=C(CSc1nc2c(cnn2-c2ccccc2)c(=O)[nH]1)Nc1ccc(Cl)cc1F | -26 | 9 | 30* | 80* | 15 | 8
Cc1c(NC(=O)COc2ccc(C3CCCCC3)cc2)cccc1-c1nc2ncccc2o1 | 43* | 6 | 22 | -7 | 7 | 29
O=C(Cn1c(=O)c2ccccc2n(CC(=O)Nc2ccc(Br)cc2)c1=O)NCc1ccco1 | 31* | 23 | 21 | 44* | 15 | 15
O=C(Cn1c(=O)c2sccc2n(CC(=O)OCc2ccccc2)c1=O)NCc1ccccc1Cl | 16 | 19 | 12 | 21 | 7 | 6
NS(=O)(=O)c1ccc(N2CCCC2c2ccc3c(c2)OCCCO3)nc1 (centres undefined) | 0 | -3 | -2 | 5 | 0 | 0
CCn1nc(C)cc1C(=O)Oc1ccc(C)cc1 | 5 | 1 | 19 | 13 | 4 | 8
Cc1cccc(NC(=O)CCCSc2nc3ccccc3[nH]2)c1 | 3 | 3 | -13 | 13 | 15 | 6
O=C(Nc1ccccc1C(=O)N1CCCC1)c1ccc(-c2ccccc2)cc1 | -30 | -3 | -346 | 2 | -84 | -61
COc1ccc(OC)c(-n2nnc(-c3nc(-c4ccccc4C)no3)c2C)c1 | 32* | 10 | nt | 0 | nt | 4
O=C(COc1ccc2ccccc2c1)NCc1nnnn1-c1ccc(F)c(F)c1 | 48* | 2 | 9 | -22 | 2 | -4
Cc1cc2c(cc1S(=O)(=O)N1CCCC(C)C1)OCC(=O)N2 (centres undefined) | 41* | 5 | nt | 1 | nt | -1
O=C(Cc1c[nH]c2ccccc12)Nc1nc2ccccc2s1 | 5 | -2 | -8 | 7 | 64* | 1
COc1cc2[nH]c(=O)n(CCN3CCN(C(=O)c4ccco4)CC3)c(=O)c2cc1OC | -4 | -3 | -7 | -2 | 0 | -2
Cc1cc(C)n2nc(C(=O)Nc3nc4ccc(F)cc4s3)nc2n1 | 5 | 3 | -128 | 15 | -15 | -12
Cc1ccc(OC(C)C(=O)Nc2ccc3nsnc3c2)cc1C (centres undefined) | 4 | 0 | -19 | 45* | -64 | 2
COc1ccccc1NC(=O)CCc1c(C)nc2c(c1C)c(=O)n(C)c(=O)n2C | 5 | 2 | 7 | 0 | 3 | 2
Cc1cccc(C(=O)Nc2ccccc2Sc2nc3c(c(=O)n(C)c(=O)n3C)n2C)c1 | 33* | -2 | 71* | 19 | 31* | 26
c1ccc2c(c1)cnn1c(-c3ccncc3)nnc21 | 19 | 3 | -3 | 3 | -5 | 0
O=C(Cn1c(=O)[nH]c2ccccc2c1=O)N1CCN(c2ccccc2F)CC1 | 24 | 1 | 32* | 18 | 13 | 9
O=C(NCc1noc(-c2ccccc2)n1)c1ccc(-c2noc(C3CC3)n2)cc1 | 32* | 3 | 13 | 8 | 28 | 6
O=C(CC1C(=O)Nc2nc(-c3ccccc3)nn21)Nc1ccc(Cl)c(C(F)(F)F)c1 (centres undefined) | -4 | 15 | -8 | -3 | -3 | -2
